Screening results: PubChem, National Center for Advancing Translational Sciences (NCATS)
Shiga toxin inh – inhibitors of Shiga toxin in Vero cells; Vero cells, Shiga toxin protein synthesis inhibition reporter; inhibition, % at 38.7 µM; AID 2315; 9.2% of 290,000 active; in the data active means inhibition mostly above about 28%, no sharp cut-off; inactive means mostly below about 43%; further: 0% is about no effect
Pf growth 96h – P. falciparum growth inhibition at 96 hours; P. falciparum luciferase reporter growth, 96 h; Potency, µM (titrated, usually from 28.7 µM), without a hit: top-dose activity change, negative = inhibition, actives largely listed as inhibitors; 6.9% of 320,000 active; further: potency means the concentration at half of the fitted maximal effect; on the % scale 0 is the no-effect control and ±100 the full control effect
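Two-generation exposure (96 h) targets delayed-death phenotype. Reporter parasites carrying integrated firefly luciferase, in red cells at 2% hematocrit and 0.05% parasitemia final, kept at 37 C, 5% CO2; luminescence loss indicates inhibition.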
Pf growth 48h – P. falciparum growth inhibition at 48 hours (one generation) | P. falciparum luciferase growth in erythrocytes, 48 h | Potency, µM (titrated, usually from 28.7 µM), inactives show at the top dose activity change, negative = inhibition, hits mostly inhibitors | 5.9% of 310,000 active; further: potency means the concentration at half of the fitted maximal effect; on the % scale 0 is the no-effect control and ±100 the full control effect
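Parasite viability was followed by luminescence of a genomically integrated firefly luciferase. Cultures held 0.1% parasitemia at 2% hematocrit (final), incubated under 5% CO2 at 37 C.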
HCV inh – inhibitors of hepatitis C virus infection; Huh7.5.1 HCVcc-Cre infection, luciferase reporter, 44 h; Potency, µM (titrated, usually from 41.8 µM), for inactives: at the highest dose activity change, negative = inhibition, hits mostly inhibitors; 3.4% of 340,000 active; further: potency means the concentration at half of the fitted maximal effect; on the % scale 0 is the no-effect control and ±100 the full control effect
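Antiviral activity was scored by luciferase reporter output from cells infected with HCVcc-Cre (~0.5 moi) in presence of compound, 44 h infection period, cells seeded 1,000/well 4 h prior.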
AMA1-RON2 inh – inhibitors of Plasmodium falciparum AMA1-RON2 interaction | AlphaScreen AMA1-biotinylated RON2 peptide binding | Potency, µM (doses to about 58.2 µM), without a hit: top-dose activity change, negative = inhibition, hits mostly inhibitors | 0.2% of 360,000 active;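 further: potency means the concentration at half of the fitted maximal effect; 0% = vehicle wells and -100% = peptide control; nearly all actives have a fitted effect of over 45% in size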
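AMA1 (3D7) with his tag at 25 nM final met compounds first, then biotinylated RON2 peptide at 25 nM; detection used donor plus acceptor beads, 10 µg/mL apiece, read by AlphaScreen after 30 min at room temperature.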
Cycloheximide cs – counter-screen hit for Shiga toxin inhibitors, cycloheximide; cell reporter, cycloheximide protein synthesis inhibition counterscreen; max response, %; 12% of 300,000 active; AID 2314; in the data active means max response mostly above about 13%, no sharp cut-off; inactive means mostly below about 14%; further: read at 38.3 µM for the half of the compounds with a filed dose; 0% is about no effect
* = called active by the depositor; ? = inconclusive; . = not tested or not shown; [ ] = another dose, or the depositor's remark. This is a sample that favours compounds with a hit; in the whole collection about 21% have one here. Unless noted, the call rests on the fitted dose curve; in most records, active means well fitted curve in the direction sought with a large enough effect; inconclusive means small, poorly fitted or top-dose-only effect, or another doubt; inactive means no such curve, though single readings can be large; an effect the other way counts as inactive or inconclusive.

SMILES | Shiga toxin inh | Pf growth 96h | Pf growth 48h | HCV inh | AMA1-RON2 inh | Cycloheximide cs
CC(=O)c1cccc(N(CC(=O)NC2CCCCC2)C(=O)CCC(=O)Nc2nc(C)cs2)c1 | -8 | ? | ? | 2% | 0% | -4
CCOc1ccc(OCc2ccc(C(=O)N3CCOCC3)cc2)cc1 | 44* | 69% | 75% | ? | 10% | 36*
Cc1cc(NCc2ccccn2)n2nc(C)c(-c3ccccc3)c2n1 | 9 | 2.1µM* | 1.7µM* | 1.6µM* | 58% | 7
O=C1SCCN1N=Cc1ccc([N+](=O)[O-])o1 | . | . | . | 22µM* | 0% | .
CSc1ncccc1C(=O)Nc1ccc(S(=O)(=O)N2CCCC2)cc1 | . | ? | ? | -23% | 2% | .
COC(=O)CSc1nc(N2CCOCC2)c2c(c1C#N)CC(C)(C)N(C)C2 | -6 | . | -13% | -24% | -3% | -3
COC(=O)N/N=C/c1ccccc1OCc1ccccc1 | 11 | 0% | 2% | -1% | 1% | 5
COc1ccc(C(=O)Nc2ccc(C(=O)OCC(=O)c3ccccc3)cc2)cc1 | 40 | -10% | 10% | 13% | 15% | 19*
CC1CCc2nc(NC(=O)C3CCCO3)sc2C1 (centres undefined) | 55* | 5% | 113% | 11% | 3% | 24*
O=C(CCCN1CCN2CCCC2C1)c1ccc(F)cc1 (centres undefined) | . | -1% | -8% | . | . | .
O=C(NCCSc1ccccc1)c1ccccc1 | 114* | . | 165% | 9% | 9% | 31*
O=C(Oc1ccc2ccccc2c1Cl)N1CCCCCC1 | 71* | 3.3µM* | 246% | -3% | 23% | 66*
CCc1nc2ccc(C(=O)Nc3cc(-c4ccccc4)ccc3OC)cn2c1N(C)C(=O)c1cccc(OC)c1 | . | . | . | . | -7% | .
COc1ccc2nc(NC(=O)C3=NN(c4ccccc4)C(=O)CC3)sc2c1 | 27 | ? | 41% | -13% | 49% | 18*
COC(=O)c1cccc(CN2C(=O)C(C)Sc3ccc(C(C)=O)cc32)c1 (centres undefined) | . | . | . | . | -14% | .
COc1ccc(NN=Nc2ccc([N+](=O)[O-])cc2)cc1 | 27 | 113% | 191% | -19% | -7% | 32*
CCCCOc1ccc(C(=O)N/C(=C\c2ccc(OC)cc2)C(=O)OCc2ccco2)cc1 | 8 | 44% | ? | -7% | -7% | -2
O=C(/C=C/c1ccc(O)c(O)c1)c1ccc(S(=O)(=O)N2CCCCCC2)cc1 | 31 | 3% | 19% | -12% | -16% | -1
O=P(O)(CCc1ccccn1)CN1CCOCC1 | 22 | 5.2µM* | . | 12% | 28% | -4
CCNC(=O)c1ccc2c(c1)C1C3CCC(C3)C1C(c1ccccc1)N2 (centres undefined) | -8 | 50% | 7.4µM* | 10% | -19% | -2
C/C(=N\NC(=O)C1CC1)c1cccc(NC(=O)c2cccc(Cl)c2)c1 | 3 | -18% | ? | . | . | -3
Cc1ccc(CNC(=O)CSCc2cccc(F)c2)cc1 | 65 | 0% | 86% | -3% | -1% | 46*
Cc1ccc([C@H]2C[C@H](O)[C@@H](n3cc(C4CC4)nn3)CN2C(=O)C2CCCCC2)cc1 | . | . | . | . | -1% | .
O=C(Cc1c(Cl)cccc1Cl)OCC(=O)c1ccc[nH]1 | . | . | . | . | -7% | .
CC(Nc1ncnc2ccccc12)c1ccccc1 (centres undefined) | -7 | -36% | -3% | 4.5µM* | 10% | -3
COc1ccc(CNC(=O)COC(=O)c2cccn2C)cc1 | . | . | . | 2% | -16% | .
